The whole screen tested about 78,000 compounds, of which about 1,800 (2.3%) were called active. Not shown: some 27% with an inconclusive outcome. No stated cut-off is given here; in the data, active means inhibition above about 30%; inconclusive means mostly about 10% to 28%; inactive means weaker than that. Only a selection was taken, and actives are over-represented in it overall.
The compounds below were run against Interleukin-1 receptor-like 1 (Homo sapiens) (UniProt Q01638) (assay: blocks human ST2 binding to IL-33, primary screen, biochemical, AlphaLISA (AID 1259354)). Conditions: AlphaLISA ST2-Fc/biotin-IL-33 interaction, 1 h; at 17 µM, stronger effect = higher value.
Chain of Interleukin-1 receptor-like 1 (Homo sapiens) (Q01638 whole entry, looked up): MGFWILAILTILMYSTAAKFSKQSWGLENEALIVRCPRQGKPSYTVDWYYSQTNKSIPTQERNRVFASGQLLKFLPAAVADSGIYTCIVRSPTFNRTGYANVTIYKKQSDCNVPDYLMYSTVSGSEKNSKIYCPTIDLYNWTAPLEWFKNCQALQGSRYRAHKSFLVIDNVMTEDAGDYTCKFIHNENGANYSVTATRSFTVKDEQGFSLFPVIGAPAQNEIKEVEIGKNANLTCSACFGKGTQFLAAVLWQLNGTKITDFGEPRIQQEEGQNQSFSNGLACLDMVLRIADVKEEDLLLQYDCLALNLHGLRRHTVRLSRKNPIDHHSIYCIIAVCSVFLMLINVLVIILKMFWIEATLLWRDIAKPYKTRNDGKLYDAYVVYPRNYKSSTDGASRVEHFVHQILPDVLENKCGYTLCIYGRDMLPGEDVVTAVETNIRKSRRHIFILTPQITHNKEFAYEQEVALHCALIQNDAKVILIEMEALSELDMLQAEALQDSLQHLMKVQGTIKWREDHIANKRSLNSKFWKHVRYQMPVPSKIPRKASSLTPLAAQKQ

Row | Compound | inhibition
1 | C/C=C(\C)CN1CCC2(CCNCC2)C1 | inactive
2 | CCOC(=O)C1C2NC(=O)N(c3cccc(C)c3)C1(C)Oc1c(OC)cccc12 (stereo not given) | inactive
3 | CCN(CC)CCNc1ccc([N+](=O)[O-])c2cccnc12 | inactive
4 | COc1cc(CN2CCN(Cc3ccccc3)CC2)cc(I)c1O | inactive
5 | CCN(CC)c1ccc([N+](=O)[O-])c2cccnc12 | 56% (active)
